Assay results published in the supplement of paper PMC11001985.
A number with no mark means an inactive call.

Compound: C#CCNC(=O)CCSSCCC(=O)NCCc1ccc(C=O)c(C=O)c1
Experiment: lysine labeling ratio R10:1 (500 µM / 50 µM probe), SILAC-ABPP in living cells; higher = lower intrinsic lysine reactivity toward the probe, active = 2 or less
Conditions: HeLa; probe concentrations 500 vs 50 µM
Procedure, shortened: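 For each lysine, R is the median over forward and reverse replicates of the filtered median MS1 peptide ratio of high probe to low probe. The probe, an alkyne-tagged, disulfide-linked lysine probe, was given at 500 µM or 50 µM to living SILAC light and heavy HeLa cells in PBS at room temperature, with label swaps. Values are capped at 20.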

UniProt P02786, sequence (P02786 whole entry, looked up): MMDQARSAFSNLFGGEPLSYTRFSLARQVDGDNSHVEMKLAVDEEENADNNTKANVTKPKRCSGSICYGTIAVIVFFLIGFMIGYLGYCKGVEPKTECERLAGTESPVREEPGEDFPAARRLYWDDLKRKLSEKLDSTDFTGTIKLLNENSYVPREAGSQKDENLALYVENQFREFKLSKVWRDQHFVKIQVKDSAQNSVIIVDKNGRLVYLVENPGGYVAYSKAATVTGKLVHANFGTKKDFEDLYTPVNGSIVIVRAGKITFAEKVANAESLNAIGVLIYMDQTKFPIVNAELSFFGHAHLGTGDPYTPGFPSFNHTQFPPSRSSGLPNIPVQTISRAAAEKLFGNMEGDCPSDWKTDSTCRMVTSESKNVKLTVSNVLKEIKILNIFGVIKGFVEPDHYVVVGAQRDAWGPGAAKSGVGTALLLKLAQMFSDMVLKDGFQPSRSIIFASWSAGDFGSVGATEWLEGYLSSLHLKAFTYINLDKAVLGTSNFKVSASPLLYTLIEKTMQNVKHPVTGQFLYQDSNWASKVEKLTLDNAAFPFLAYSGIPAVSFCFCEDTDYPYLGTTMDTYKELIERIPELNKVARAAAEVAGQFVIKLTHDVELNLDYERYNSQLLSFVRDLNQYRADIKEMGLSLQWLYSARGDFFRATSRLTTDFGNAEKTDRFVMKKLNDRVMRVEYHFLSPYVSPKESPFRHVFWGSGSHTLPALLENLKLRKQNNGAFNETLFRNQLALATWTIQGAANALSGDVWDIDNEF
UniProt Q9Y490, sequence (Q9Y490 whole entry): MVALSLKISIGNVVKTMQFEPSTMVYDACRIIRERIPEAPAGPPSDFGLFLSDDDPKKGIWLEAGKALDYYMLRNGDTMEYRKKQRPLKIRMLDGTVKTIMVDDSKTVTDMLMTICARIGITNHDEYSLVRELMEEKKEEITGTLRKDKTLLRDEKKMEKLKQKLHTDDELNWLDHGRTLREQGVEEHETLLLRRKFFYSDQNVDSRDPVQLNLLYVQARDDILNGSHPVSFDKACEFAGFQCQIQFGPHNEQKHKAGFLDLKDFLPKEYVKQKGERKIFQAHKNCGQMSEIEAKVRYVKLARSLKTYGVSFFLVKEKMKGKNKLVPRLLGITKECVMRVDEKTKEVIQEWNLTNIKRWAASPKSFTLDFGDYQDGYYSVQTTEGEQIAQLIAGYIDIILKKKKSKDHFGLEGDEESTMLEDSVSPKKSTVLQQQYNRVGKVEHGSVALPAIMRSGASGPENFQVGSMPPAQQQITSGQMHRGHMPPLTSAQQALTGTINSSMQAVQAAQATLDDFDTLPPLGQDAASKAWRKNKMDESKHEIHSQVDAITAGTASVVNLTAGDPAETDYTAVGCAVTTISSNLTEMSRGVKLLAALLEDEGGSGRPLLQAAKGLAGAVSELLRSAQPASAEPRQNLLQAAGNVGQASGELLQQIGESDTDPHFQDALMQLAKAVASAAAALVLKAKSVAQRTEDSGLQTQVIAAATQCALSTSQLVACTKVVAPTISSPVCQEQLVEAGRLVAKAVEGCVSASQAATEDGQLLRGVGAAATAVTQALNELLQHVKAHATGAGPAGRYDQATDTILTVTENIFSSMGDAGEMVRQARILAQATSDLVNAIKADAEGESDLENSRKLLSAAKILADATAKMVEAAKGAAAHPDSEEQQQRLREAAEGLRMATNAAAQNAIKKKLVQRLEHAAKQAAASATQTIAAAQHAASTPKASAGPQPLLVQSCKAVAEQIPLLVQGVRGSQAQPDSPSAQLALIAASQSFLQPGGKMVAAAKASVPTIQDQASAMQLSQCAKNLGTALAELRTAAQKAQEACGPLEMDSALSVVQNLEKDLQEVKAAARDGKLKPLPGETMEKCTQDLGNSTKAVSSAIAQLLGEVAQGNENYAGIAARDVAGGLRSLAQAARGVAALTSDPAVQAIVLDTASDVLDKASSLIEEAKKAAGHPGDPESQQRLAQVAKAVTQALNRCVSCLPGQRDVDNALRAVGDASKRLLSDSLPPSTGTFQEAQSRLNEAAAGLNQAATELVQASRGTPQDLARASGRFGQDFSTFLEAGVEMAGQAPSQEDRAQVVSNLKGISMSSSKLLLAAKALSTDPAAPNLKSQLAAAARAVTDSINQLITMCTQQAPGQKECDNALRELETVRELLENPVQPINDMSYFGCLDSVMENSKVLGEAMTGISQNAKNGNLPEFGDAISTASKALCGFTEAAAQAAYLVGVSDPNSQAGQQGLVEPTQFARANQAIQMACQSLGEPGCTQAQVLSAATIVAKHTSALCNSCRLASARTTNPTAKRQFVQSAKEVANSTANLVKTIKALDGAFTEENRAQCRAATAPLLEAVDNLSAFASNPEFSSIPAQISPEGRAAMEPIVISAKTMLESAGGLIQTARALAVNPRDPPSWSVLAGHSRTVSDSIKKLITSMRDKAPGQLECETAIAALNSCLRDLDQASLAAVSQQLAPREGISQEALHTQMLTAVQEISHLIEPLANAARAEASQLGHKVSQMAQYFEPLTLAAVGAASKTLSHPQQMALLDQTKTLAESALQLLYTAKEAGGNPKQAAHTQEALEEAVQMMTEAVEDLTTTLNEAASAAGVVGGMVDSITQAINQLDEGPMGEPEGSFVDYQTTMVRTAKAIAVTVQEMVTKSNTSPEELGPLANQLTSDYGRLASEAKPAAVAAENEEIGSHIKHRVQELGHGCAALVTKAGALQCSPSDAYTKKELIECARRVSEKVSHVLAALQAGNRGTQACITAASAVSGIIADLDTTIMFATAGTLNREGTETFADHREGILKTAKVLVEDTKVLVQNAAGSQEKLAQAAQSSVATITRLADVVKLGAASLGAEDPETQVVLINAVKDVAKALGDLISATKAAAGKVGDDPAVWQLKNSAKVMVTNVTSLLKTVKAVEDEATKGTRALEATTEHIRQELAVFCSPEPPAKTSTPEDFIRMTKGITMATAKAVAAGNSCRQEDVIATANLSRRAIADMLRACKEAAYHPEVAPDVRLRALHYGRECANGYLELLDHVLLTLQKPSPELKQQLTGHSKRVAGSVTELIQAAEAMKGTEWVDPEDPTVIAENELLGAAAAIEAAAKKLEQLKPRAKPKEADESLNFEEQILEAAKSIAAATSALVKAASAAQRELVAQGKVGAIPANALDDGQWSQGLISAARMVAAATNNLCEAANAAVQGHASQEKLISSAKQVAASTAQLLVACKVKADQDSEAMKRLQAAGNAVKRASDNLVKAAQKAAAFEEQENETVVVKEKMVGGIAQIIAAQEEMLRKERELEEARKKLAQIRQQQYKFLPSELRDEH
UniProt P49257, sequence (P49257 whole entry): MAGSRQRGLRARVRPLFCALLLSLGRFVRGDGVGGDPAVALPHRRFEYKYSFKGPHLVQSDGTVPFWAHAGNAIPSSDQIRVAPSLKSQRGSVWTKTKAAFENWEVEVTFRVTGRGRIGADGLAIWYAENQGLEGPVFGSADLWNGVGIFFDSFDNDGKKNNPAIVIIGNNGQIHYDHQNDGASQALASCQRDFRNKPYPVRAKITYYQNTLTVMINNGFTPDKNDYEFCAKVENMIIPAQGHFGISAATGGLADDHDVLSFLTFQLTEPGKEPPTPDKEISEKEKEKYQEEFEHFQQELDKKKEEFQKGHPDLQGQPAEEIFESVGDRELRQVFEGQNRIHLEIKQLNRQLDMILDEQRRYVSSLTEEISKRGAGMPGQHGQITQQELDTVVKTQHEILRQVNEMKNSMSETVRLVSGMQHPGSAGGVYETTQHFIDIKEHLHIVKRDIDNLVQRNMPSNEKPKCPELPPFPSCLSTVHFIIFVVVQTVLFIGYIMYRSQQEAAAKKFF
UniProt P61981, sequence (P61981 whole entry): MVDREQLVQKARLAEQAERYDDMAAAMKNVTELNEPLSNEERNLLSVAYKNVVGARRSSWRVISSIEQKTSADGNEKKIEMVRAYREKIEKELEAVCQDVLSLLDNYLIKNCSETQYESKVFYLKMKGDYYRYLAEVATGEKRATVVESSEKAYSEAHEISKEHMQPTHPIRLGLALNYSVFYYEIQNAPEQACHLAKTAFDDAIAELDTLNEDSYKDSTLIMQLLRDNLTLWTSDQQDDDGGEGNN
UniProt Q03405, sequence (Q03405 whole entry): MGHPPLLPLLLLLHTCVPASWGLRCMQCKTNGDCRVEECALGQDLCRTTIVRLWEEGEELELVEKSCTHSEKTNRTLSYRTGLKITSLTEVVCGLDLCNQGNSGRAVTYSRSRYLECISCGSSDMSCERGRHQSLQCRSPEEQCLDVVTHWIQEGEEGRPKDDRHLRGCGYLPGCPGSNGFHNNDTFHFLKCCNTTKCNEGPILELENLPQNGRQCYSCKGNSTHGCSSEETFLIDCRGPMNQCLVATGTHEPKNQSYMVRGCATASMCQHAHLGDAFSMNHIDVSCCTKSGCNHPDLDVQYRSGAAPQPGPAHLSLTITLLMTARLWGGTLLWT
UniProt P27348, sequence (P27348 whole entry): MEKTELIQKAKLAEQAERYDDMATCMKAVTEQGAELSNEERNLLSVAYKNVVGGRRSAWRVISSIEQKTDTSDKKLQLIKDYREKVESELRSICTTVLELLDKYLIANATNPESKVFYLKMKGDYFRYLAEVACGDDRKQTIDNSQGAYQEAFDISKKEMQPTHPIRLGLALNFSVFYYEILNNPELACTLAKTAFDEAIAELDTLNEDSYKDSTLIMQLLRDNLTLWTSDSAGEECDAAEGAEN
UniProt P26641, sequence (P26641 whole entry): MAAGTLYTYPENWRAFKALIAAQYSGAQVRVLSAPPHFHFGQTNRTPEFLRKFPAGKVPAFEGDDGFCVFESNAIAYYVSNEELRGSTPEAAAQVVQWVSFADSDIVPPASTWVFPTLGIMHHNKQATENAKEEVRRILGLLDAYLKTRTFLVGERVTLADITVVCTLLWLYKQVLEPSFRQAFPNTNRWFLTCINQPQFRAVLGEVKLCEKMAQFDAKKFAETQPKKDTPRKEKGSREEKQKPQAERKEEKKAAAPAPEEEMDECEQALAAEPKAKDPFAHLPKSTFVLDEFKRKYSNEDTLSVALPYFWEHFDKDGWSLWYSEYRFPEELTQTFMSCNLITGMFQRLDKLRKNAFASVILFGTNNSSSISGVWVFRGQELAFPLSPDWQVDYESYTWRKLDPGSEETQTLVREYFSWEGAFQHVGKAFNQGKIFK

Target	lysine labeling ratio R10:1
LMAN1 (lysine site: K87) (UniProt P49257)	3.85
IARS (lysine site: K375) (UniProt P41252)	1.66 (active)
TFRC (lysine site: K161) (UniProt P02786)	6.73
ROR2 (lysine site: K382) (UniProt Q01974)	1.95 (active)
UniProt P48047 (lysine site: K98)	1.89 (active)
CSE1L (lysine site: K158) (UniProt P55060)	3.34
LMAN1 (lysine site: K372) (UniProt P49257)	2.72
PLAUR (lysine site: K29) (UniProt Q03405)	3.61
SURF4 (lysine site: K154) (UniProt O15260)	4.16
EEF1G (lysine site: K241) (UniProt P26641)	1.4 (active)
YWHAQ (lysine site: K80) (UniProt P27348)	3.11
UniProt P61981 (lysine site: K142)	3.71
SEMA3C (lysine site: K106) (UniProt Q99985)	0.653 (active)
KIRREL (lysine site: K113) (UniProt Q96J84)	2.15
TFRC (lysine site: K439) (UniProt P02786)	2.93
UniProt P62244 (lysine site: K71)	3.24
GALNT2 (lysine site: K363) (UniProt Q10471)	3.95
TLN1 (lysine site: K138) (UniProt Q9Y490)	1.21 (active)
FOLR1 (lysine site: K97) (UniProt P15328)	4.12
TLN1 (lysine site: K149) (UniProt Q9Y490)	1.5 (active)
UniProt P62851 (lysine site: K66)	2.69
FLNB (lysine site: K697) (UniProt O75369)	2.95
SPTBN1 (lysine site: K932) (UniProt Q01082)	3.29
